# This is a sample that favours compounds with a hit; in the whole collection about 8.8% have one here.
# HT1080 IDH1KD tx – toxicity to HT-1080 IDH1 knockdown cells (counter line) | HT-1080 IDH1 knockdown viability, ATP luminescence, 48 h | Potency, µM (titrated, usually from 46.1 µM), for the others: top-dose activity, negative = toxicity, most hits filed as cytotoxic | 360,000 compounds, 2% hits;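 note: potency is the fitted concentration of half-maximal effect; 0% = DMSO wells and -100% = cell-free medium wells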
#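 Viability of IDH1-knockdown HT-1080 fibrosarcoma cells was assessed by CellTiter-Glo after 48 h at 37 °C with titrated compound; concentration-effect curves were classified by fit quality and response size.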
# KB-3-1 cytotox – KB-3-1 parental cell cytotoxicity | KB-3-1 viability, CellTiter-Glo ATP luminescence, 72 h | Potency, µM (doses to about 46.1 µM), actives largely listed as cytotoxic | 400,000 compounds, 1.4% hits; note: potency is the fitted concentration of half-maximal effect; nearly all actives have a fitted effect of over 60% in size
#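 Parental KB-3-1 viability, qHTS format: 72 h compound exposure, 37 °C; CellTiter-Glo; media-only wells and DMSO plates as controls; concentration-effect fits on corrected data.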
# HT1080-NT tox – kills 2HG-producing HT-1080-NT fibrosarcoma cells | AID 686970 | Potency, µM (doses to about 46.1 µM), inactives show at the highest dose activity, negative = less viability, actives largely listed as cytotoxic | 360,000 compounds, 1.6% hits | HT-1080-NT fibrosarcoma viability, CellTiter-Glo ATP luminescence, 48 h;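 note: NT is the 2HG producing partner of a matched IDH1 knockdown line; potency is the fitted concentration of half-maximal effect; 0% = DMSO-treated cells and -100% = media-only wells without cells; nearly all actives have a fitted effect of over 55% in size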
#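 A 48-hour cytotoxicity screen used HT-1080-NT cells plated 2 hours before compound delivery. ATP-based CellTiter-Glo luminescence measured viability, normalized to DMSO and no-cell controls.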
# IL-1B inflam inh – inflammasome signaling inhibition, IL-1 beta readout | THP-1 LPS/ATP IL-1B secretion, AlphaLISA, 16 h; stronger effect = lower value | activity change, % at 57.5 µM | 360,000 compounds, 4.7% hits; in the data active = activity change below about -50%; inconclusive = mostly about -30% to -49%
#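 THP-1 cells pretreated 1 hr with compounds (up to 57.5 uM final), then stimulated with LPS (250 ng/mL final) plus ATP (1.25 mM final); secreted IL-1B measured by AlphaLISA after 16 hr, decreased signal indicating inhibition.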
# KB-V1 cytotox – KB-V1 MDR subline cytotoxicity; KB-V1 MDR cells viability, CellTiter-Glo, 72 h; Potency, µM (titrated, usually from 46.1 µM), hits mostly cytotoxic; 400,000 compounds, 3.4% hits; note: potency is the fitted concentration of half-maximal effect; nearly all actives have a fitted effect of over 60% in size
#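 Readout: CellTiter-Glo luminescence, 10 min after addition. Cells: KB-V1 MDR subline, 72 h at 37 degrees C with compound. Analysis: corrected, normalized data fitted to concentration-effect curves.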
# Starred values were filed as active, the others as inactive; i = inactive; ? = inconclusive; . = no result given. Unless noted, calls come from the whole dose curve; as a rule, active = well fitted curve in the direction sought with a large enough effect; inconclusive = small, poorly fitted or top-dose-only effect, or another doubt; inactive = no such curve, though single readings can be large; an effect the other way counts as inactive or inconclusive. Unless noted, % is set by controls: 0 for no effect and ±100 for the full control effect.
SMILES,HT1080 IDH1KD tx,KB-3-1 cytotox,HT1080-NT tox,IL-1B inflam inh,KB-V1 cytotox
COc1ccc(C(C(=O)NC(C)(C)C)N(C(=O)CCC(=O)Nc2cc(C)on2)c2c(C)cccc2C)cc1 (stereo not drawn),7%,i,26%,-8,i
CC(=S)/C=C1\Sc2ccccc2N1C,?,i,?,-61*,i
CCc1ccc(-c2cc(C(=O)Nn3cnnc3)c3ccccc3n2)cc1,14µM*,?,10µM*,26,?
O=C(NCCCN1CCOCC1)c1ccc(-n2nc(C(F)(F)F)cc2-c2cccs2)cc1,23µM*,?,?,-87*,?
Cc1ccc(-c2nnc(N3CCN(C(=O)CN4CCOCC4)CC3)c3ccccc23)cc1,2%,i,6%,-22,13µM*
COc1ccc(S(=O)(=O)N2CCN(C(=O)CSC(=S)N3CCCC3)CC2)cc1,-7%,i,1%,-9,i
CCc1ccc(-c2cc(C)no2)cc1S(=O)(=O)N1CCC(C)CC1,-17%,?,3%,39,?
Cc1cccc(NC(=O)C(=O)NCC(c2ccc3c(c2)OCO3)N2CCN(c3ccccc3)CC2)c1 (stereo not drawn),.,i,.,.,i
c1ccc(-n2nnc3c(N4CCOCC4)ncnc32)cc1,-1%,?,-4%,5,16µM*
CCC1(c2ccc(Cl)cc2)NC(=O)N(CC(=O)NCc2ccc(F)cc2)C1=O (stereo not drawn),-10%,i,-24%,-53*,?
CCOC(=O)CN1C(=O)C2Cc3ccccc3CN2C1=S (stereo not drawn),-3%,i,-3%,-18,i
CCc1occc(=O)c1Oc1cc(NN2CCCCC2)c([N+](=O)[O-])cc1[N+](=O)[O-],-6%,i,-6%,16,i
COc1ccc2nc(N/C(N)=N/S(C)(=O)=O)nc(C)c2c1,13%,8.2µM*,?,-8,2.1µM*
CC1CCN(C(=O)c2ccc3c(c2)C(=O)c2ccccc2-3)CC1,10%,i,1%,-7,i
CCCCN(C=O)c1c(CC)nc2c(OCc3ccc(C(F)(F)F)cc3)cccn12,?,i,?,-65*,i
CN(c1cccc(NC(=O)CN(c2ccc(C34CC5CC(CC(C5)C3)C4)cc2)S(C)(=O)=O)c1)S(C)(=O)=O,20µM*,?,?,-5,18µM*
CCN1CCCC1CNc1ncnc2c1[nH]c1ccc(Cl)cc12 (stereo not drawn),?,?,15µM*,-110*,?
COc1ccc(CNC(=O)[C@H](CCSC)NC(=O)N2CCn3c2nc2ccccc23)cc1,1%,i,-2%,0,i
Cc1cc(=O)oc2cc(NC(=O)c3cccc(S(=O)(=O)N(C)C)c3)ccc12,25%,i,?,-4,i
O=c1c2ccccc2oc2ccc(-c3ccoc3)cc12,.,i,.,.,?
CCOC(=O)C1CCN(C(=O)c2sc3nc(-c4ccc(F)cc4)cn3c2C)CC1,-3%,i,-1%,1,23µM*
Cc1cccc(NC(=O)N2CCCc3ccccc32)c1C,3%,i,4%,-8,i
O=C(NCc1ccccc1Cl)c1ccc(NC(=O)c2nsc3ccccc23)cc1,.,i,.,.,i
COc1ccc(-c2nc3ccc(Br)cn3c2Cc2ccccc2)cc1OC,?,?,?,-11,i
CN(CC(=O)Nc1ccc(F)cc1)C(=O)CSc1nnc(Cc2ccccc2)o1,0%,i,5%,2,16µM*
SMILES,HT1080 IDH1KD tx,KB-3-1 cytotox,HT1080-NT tox,IL-1B inflam inh,KB-V1 cytotox
NC(c1csc(Nc2ncccn2)n1)c1ccccc1Cl (stereo not drawn),?,i,?,-1,i
CN1CCC(=NNC(=O)C(=O)Nc2ccccc2F)CC1,-2%,i,11%,-19,i
N#Cc1c(NC(=O)c2cnccn2)sc2c1CCCC2,-24%,?,-20%,-7,16µM*
COc1cc(/C=N\NC(=O)C2COc3ccccc3O2)cc(OC)c1O (stereo not drawn),-3%,i,-3%,-71*,?
CCN1CCN(C(=O)c2ccc(CNS(=O)(=O)c3cccc(OC)c3)cc2)CC1,8%,.,-1%,16,.
Cc1ccc(S(=O)(=O)NCc2ccc(C(=O)NCCCN3CCC(Cc4ccccc4)CC3)cc2)cc1,?,i,?,-65*,i
O=C(c1cccs1)c1coc2ccc(O)c(CN3CCOCC3)c12,5%,i,11%,-5,2.9µM*
O=C(O)c1cc([N+](=O)[O-])ccc1NCc1ccccc1,-1%,i,-5%,-70*,i
COC(=O)c1cc2oc(C)cc2n1CC(=O)Nc1cc(Cl)ccc1OC,.,i,.,.,i
COC(=O)c1ccc(OCCOCCOc2cccc3ccc(C)nc23)cc1,-1%,i,-5%,-8,15µM*
COC(=O)[C@@H](NC(=O)NCCC1=CCCCC1)C(C)C,-5%,i,-5%,3,i
CCN(CC)S(=O)(=O)c1cc(NC(=O)CNc2cccc(S(=O)(=O)N3CCCC3)c2)ccc1C,-21%,2.9µM*,4.6µM*,?,21µM*
CCOC(=O)C1=C(C)NC(C)=C(C(=O)OCC)C1C(=O)OCC(=O)NCc1ccccc1OC,-3%,i,2%,?,i
NC(=O)COc1cc2oc(=O)c3c(c2cc1Cl)CCCC3,13%,i,15%,-14,8.2µM*
CCN(CC)S(=O)(=O)c1cccc(NC(=O)CNc2cccc(S(=O)(=O)N3CCOCC3)c2)c1,.,1.3µM*,.,-7,21µM*
CC(C)C[C@@H]1O[C@H](C(C)C)Cc2[nH][nH]c(=O)c21,5%,i,3%,34,i
COc1ccc(NC(=O)CSCC(=O)N(C)Cc2ccc3c(c2)OCCO3)cc1,9%,i,7%,18,15µM*
O=C(Nc1nnc(C2CC2)o1)c1ccc(S(=O)(=O)N2CCCc3ccccc32)cc1,?,?,?,28,i
CCN(CC)CCN(C(=O)c1ccc2c(c1)CCCC2)c1nc2ccc(F)cc2s1,-21%,i,-22%,?,i
CSc1cccc(NC(=S)N(CCCN2CCCC2)Cc2cccn2Cc2ccc(Cl)cc2)c1,?,i,18µM*,?,18µM*

# Screening data from PubChem.
